Data as given in PubChem BioAssay AID1745848 (National Center for Advancing Translational Sciences (NCATS), 2022).
Screen size: about 2,100 compounds; about 940 (45%) were called active. About 48% were inconclusive and are not listed. Calls follow the shape of the dose curve; as a rule, active = well fitted inhibition curve with a large enough effect; inconclusive = small, poorly fitted or top-dose-only effect; inactive = no such curve, though single readings can be large or run the other way. So high a share suggests a set chosen from earlier hits. The list shows a part of the results.

Assay: Confirmatory qHTS for Inhibitors of ATXN expression; also: nearly all actives have a fitted effect of over 65% in size
Settings: ATXN2-luciferase reporter cells, luminescence, 24 h; series mostly up to 11.5 µM
Excerpt: PI: Daniel Scoles Ph.D. University of Utah School of Medicine, Salt Lake City, Utah MLPCN Grant: NS073009 Spinocerebellar ataxia type 2 (SCA2) is a multisystem neurodegenerative disease caused by a dominantly acting mutation leading to expansion of a polyQ domain in the ataxin-2 protein (ATXN2). SCA2 patients develop progressive ataxia and later lose function in other neuronal systems. Prominent parkinsonian signs develop in some patients. Like many neurodegenerative disorders, no symptomatic or disease-modifying treatments are known. The primary objective of the proposed research is to identify compounds inhibiting ATXN2 expression and to test them for efficacy in SCA2 mouse models. We have developed a cell-based assay paired with an in vivo mouse model using identical luciferase expression constructs. This approach takes advantage of an ATXN2-luciferase transgene, with the luciferase gene flanked by the upstream and downstream portions of the ATXN2 gene. Here we describe a 5-7 dose quantitative high thoroughput screen (qHTS) for compounds lowering ATXN2 expression. We screened the NIH Molecular Libraries Small Molecule Repository (MLSMR) and NCGC's mechanistically annotated (MIPE) and drug repurposing (NPC) collections of compounds for lowering expression of an ATXN2-luciferase reporter in HEK-293 cells. The assay is a multiplexed cell viability assay to ensure target reduction in the absence of cytotoxicity. Secondary qHTS assays included a CMV-luciferase reporter expressed in HEK-293 cells as well as a biochemical assay using recombinant luciferase to detect inhibitors of the reporter enzyme. Compounds that inhibit ATXN2 expression but is not cytotoxic were selected for confirmatory and secondary screens.
PROTOCOL TABLE (as described by Inglese J, Shamu CE and Guy RK. 2007) SEQUENCE No. (e.g., 1, 2, 3, etc.); PARAMETER (e.g., Cells, Incubation, Reagent, etc.); VALUE; DESCRIPTION. 1; Cells; 4 uL; white, solid bottom, 1536-well Greiner assay plate. 2; Incubation; 2 hr; 37 degree C in 5% humidified CO2. 3; Compounds; 23 nL; Kalypsis pintool (Wako USA) equipped with a 1536-well pin head. 4; Incubation; 24 hr; 37 degree C in 5% humidified CO2. 5; Reagent; 1 uL; Gly-Phe-7-Amino-4-trifluoromethylcoumarin. 6; Incubation; 30 min; 37 degree C in 5% humidified CO2. 7; Detection; Fluorescence; ViewLux plate reader (PerkinElmer). 8; Reagent; 3 uL; SteadyGlo luciferase solution (Promega). 9; Incubation; 5 min; room temperature. 10; Detection; Luminescence; ViewLux plate reader (PerkinElmer). NOTES (numbers refer to Sequence numbers above) 1. […] expressing ATXN2-luciferase reporter were suspended in phenol-red free DMEM and dispensed in assay plates using a Multidrop Combi dispenser (Thermo Fisher Scientific). Wells containing medium only were plated on each plate, and values were used to normalize (100% inhibition) in the luciferase and CellTiter-Fluor assays. 2. Assay plates were incubated. Evaporation was prevented by covering assay plates with metal lids containing holes to allow gas diffusion. 3. Compounds were added in a dose response manner with the final concentrations of 57, 11.4, 2.28, 0.46, 0.091, 0.018, 0.0037 uM. Vehicle-only plates, with DMSO being pin-transferred to columns 5-48, were inserted uniformly at the beginning and the end of each library to monitor and record any shifts in assay performance. 5. 125 uM Gly-Phe-7-Amino-4-trifluoromethylcoumarin (MP Biomedicals) working concentration was used at a final concentration of 25 uM. 7. To assess cell viability; the assay plates were read using the ViewLux high-throughput CCD imager (PerkinElmer), wherein single end-point fluorescence measurement was acquired (excitation 405/10; emission 540/25 nm). 8. Detection reagent SteadyGlo Luciferase (Promega) was added to the assay plate. 10. Luminescence is then measured on the ViewLux imager equipped with a clear emission filter using a 2 sec exposure. […]
Potency is read from the fitted curve at half-maximal effect.

SMILES | Potency
COc1ccccc1N1C(=O)N(C(C)=O)C2C1Nc1ccccc1N2C (configuration not stated) | inactive
CCOC(=O)c1c(NC(=O)COC(=O)CNC(=O)c2ccco2)sc(C)c1C | 2.51 µM (active)
O=C(Nc1nnc(C2CC2)o1)c1ccc(S(=O)(=O)N2CCCc3ccccc32)cc1 | 7.08 µM (active)
COc1cc2c3nnc(-c4ccc(F)cc4)c-3cn(Cc3ccc(F)cc3)c2cc1OC | 2.82 µM (active)
CCC(=O)NC(c1ccc(C)cc1)c1cc([N+](=O)[O-])c2cccnc2c1O (configuration not stated) | 6.31 µM (active)
CCN(CC)CCNC(=O)c1ccc(NC(=O)Cc2cccc3ccccc23)cc1 | 3.98 µM (active)
COc1ccc(-c2csc(N(CCCN(C)C)C(=O)c3ccccc3Cl)n2)cc1 | 3.16 µM (active)
Cc1ccc(/C=C2\SC(=S)N(CCCC(=O)NC3CCCC3)C2=O)cc1 | 1.41 µM (active)
CC(=O)c1ccc(N2CCN(CC(O)COC(c3ccccc3)c3ccccc3)CC2)cc1 (configuration not stated) | inactive
N/C(=C\C(=O)c1cc(Cl)ccc1O)C(Cl)(Cl)Cl | 3.16 µM (active)
O=c1c2c(nc3c(-c4ccc(Cl)cc4)c[nH]n13)CCCC2 | 1.26 µM (active)
CCCC(=O)Nc1ccc2nc(SCC(=O)N3CCCC3)sc2c1 | inactive
Cc1ccc(-c2cc(C(=O)NCCCN3CCOCC3)no2)cc1 | 7.94 µM (active)
Cc1cc2c(c(/C=C/C(=O)c3ccccc3)c1)OC1(C=C2)Oc2ccccc2C(=O)N1C (configuration not stated) | 25.1 µM (active)
COc1ccc(C(=O)NNC(=S)NC(=O)c2ccccc2)cc1 | 14.1 µM (active)
O=S(=O)([N-]c1nc2ccccc2nc1-[n+]1ccc(Cc2ccccc2)cc1)c1ccc(Br)s1 | 8.91 µM (active)
Cc1ccc(S(=O)(=O)NCC(=O)N/N=C/c2ccccc2O)cc1 | 3.16 µM (active)
CCOc1ccc(S(=O)(=O)NCCC(=O)N2CC=C(c3ccccc3)CC2)cc1 | 12.6 µM (active)
Cc1ccc(NC(=O)/C=C/c2ccc([N+](=O)[O-])s2)c(C)c1 | 1.41 µM (active)
Cc1ccc(-c2nc3cc(Br)cnc3nc2-c2ccc(C)cc2)cc1 | inactive
O=C(CNC(=O)C1COc2ccccc2O1)N/N=C/c1ccc(O)cc1O (configuration not stated) | 2.51 µM (active)
O=C(CCCN1C(=O)S/C(=C\c2ccccc2)C1=O)NNC(=O)c1ccccc1O | 2.24 µM (active)
Cc1cc(C)c2c(N)c3cccc(C)c3nc2n1 | 10 µM (active)

SMILES | Potency
Cc1cc(C)nc(N/N=C2/CCCC/C2=C\c2ccccc2)n1 | 2.82 µM (active)
Nc1ncn([C@@H]2O[C@H](CO)[C@@H](O)[C@H]2O)c(=O)n1 | 3.98 µM (active)
O=C(CN1C(=O)c2ccccc2S1(=O)=O)c1ccc(O)c(O)c1 | inactive
CC(=O)Oc1ccc(Nc2ccccc2)cc1 | inactive
O=C(/C=C\c1ccco1)Nc1nc(-c2ccc3ccccc3c2)cs1 | inactive
O=C(N/N=C/c1cc(Cl)ccc1O)c1ccncc1 | 3.16 µM (active)
O=C(N/N=C/c1ccc(O)cc1O)/C(=C/c1ccccc1)CCO | 0.794 µM (active)
CCCCC(=O)NC(c1ccccc1OC)c1ccc2cccnc2c1O (configuration not stated) | 2 µM (active)
Cn1nccc1C(=O)N1CCCC(C(=O)c2cccc3ccccc23)C1 (configuration not stated) | inactive
CCCCCn1c(=N)n(CC(O)COc2ccccc2OC)c2ccccc21 (configuration not stated) | 2.51 µM (active)
CCc1ccccc1OCC(=O)Nc1nc(-c2cccnc2)cs1 | 14.1 µM (active)
COc1ccc(O)c(/C=N/NC(=O)c2ccc(CSc3nc(C)cc(C)n3)cc2)c1 | 2.82 µM (active)
CNC(=O)c1sc(N2N=C3/C(=C/c4ccccc4)CCCC3C2c2ccccc2)nc1C (configuration not stated) | 12.6 µM (active)
CN(C)CCC(c1ccc(Br)cc1)c1ccccn1 (configuration not stated) | inactive
CC(=O)c1sc(NC(=O)c2cc(-c3ccccc3)nn2-c2ccccc2)nc1C | inactive
O=C(CCCN1C(=O)/C(=C/c2ccccc2Cl)SC1=S)Nc1ccccn1 | 11.2 µM (active)
FC(F)(F)c1nc(-c2cccs2)ncc1-c1nnnn1-c1ccc(Cl)cc1 | 20 µM (active)
CCOc1ccc(NCc2cccn2-c2nnc(N3CCC(C(=O)NCCCN4CC(C)CC(C)C4)CC3)s2)cc1 (configuration not stated) | 3.16 µM (active)
CN(c1ccccc1)S(=O)(=O)c1cccc(NC(=O)c2cc(=O)c3ccccc3o2)c1 | 28.2 µM (active)
Oc1ccc(CN2CCC(Cc3ccccc3)CC2)c2cccnc12 | 0.891 µM (active)
Cc1nn(-c2ccccc2)c2nc(-c3cccs3)cc(C(=O)NN)c12 | 14.1 µM (active)
O=C(COC(=O)c1cc([N+](=O)[O-])ccc1N1CCOCC1)Nc1ccc(Cl)cn1 | 6.31 µM (active)
O=c1c(Cc2ccccc2)c(O)nc2n1CCS2 | inactive

SMILES | Potency
O=C(N/N=C(\c1ccccc1)c1ccccn1)c1ccccc1Cl | 3.55 µM (active)
O=C(N/N=C/c1c(O)ccc2ccccc12)c1cccc(C(F)(F)F)c1 | 1 µM (active)
CN(C)CCNCCCNc1c2ccccc2nc2cccc([N+](=O)[O-])c12 | 0.0891 µM (active)
O=C(O)COc1ccc2oc3ccccc3c2c1 | inactive
Cn1nnnc1Sc1ncnc2scc(-c3ccccc3Cl)c12 | 3.16 µM (active)
Cc1cccc2sc(NNC(=O)c3ccc(S(=O)(=O)N4CCCC(C)C4)cc3)nc12 (configuration not stated) | 7.94 µM (active)
COC(=O)c1cn(NC(=O)c2cc([N+](=O)[O-])ccc2F)c(=O)c2ccccc12 | 2 µM (active)
CCCCC(=O)NC(c1ccc(OC)c(OC)c1)c1ccc2cccnc2c1O (configuration not stated) | 2.82 µM (active)
CCC(c1nnnn1C1CCCC1)N(Cc1cccs1)Cc1cc2cc(C)ccc2[nH]c1=O (configuration not stated) | 28.2 µM (active)
COC(=O)[C@H]1C[C@H](OC(=O)NC2CC2)[C@@]2(O)CN(S(=O)(=O)c3ccc(C)cc3)CC2[C@H]1C(=O)OC (some centres not stated) | inactive
N#C/C(=C\c1ccc([N+](=O)[O-])o1)c1nc2ccccc2[nH]1 | 3.55 µM (active)
COc1ccc(O)c(/C=N/NC(=O)CSc2nnc(C)n2-c2ccccc2)c1 | 2.82 µM (active)
CCCc1nc(NC2CCCCC2)c(C#N)c2c1COC(C)(C)C2 | inactive
C/C(=N\N=C(N)N)c1ccc(Cl)cc1Cl | 15.8 µM (active)
CCC1=C(CC2NCCc3ccccc32)CC2c3cc(OC)c(OC)cc3CCN2C1 (configuration not stated) | 8.91 µM (active)
O=c1cc(-c2c(F)c(F)c(F)c(F)c2F)oc2ccccc12 | 3.55 µM (active)
CNc1nc2c(N)ncnc2n1[C@H]1O[C@@H](CO)[C@H](O)[C@@H]1O | 2.82 µM (active)
CC(C)C(=O)NC(c1ccccc1)c1cc([N+](=O)[O-])c2cccnc2c1O (configuration not stated) | 10 µM (active)
CCc1cc(-c2nnn(CCC3COCCO3)c2CC)ccc1-c1cn(CCc2c[nH]c3ccccc23)nn1 (configuration not stated) | 8.91 µM (active)
COCc1ccc(CN2CCC(C(=O)Nc3cccc(-c4cccc(Cl)c4)c3)CC2)o1 | 25.1 µM (active)
CC1=NN(c2nc3ccccc3[nH]2)C(=O)C1Cc1ccccc1 (configuration not stated) | 2 µM (active)
CCOC(=O)c1c2ccc(OCC(=O)N/N=C/c3ccc(C)cc3)cc2n2ccccc12 | 11.2 µM (active)
CCCC(=O)Nc1c(C(=O)OCC)[nH]c2ccccc12 | inactive

SMILES | Potency
Cc1nnc(SCC(N)=O)n1CC1CCCO1 (configuration not stated) | inactive
CC1(C(=O)NCc2ccco2)CCN1C(=O)C1(c2ccccc2)CC1 (configuration not stated) | inactive
O=C1N(c2ccccc2)C[C@@H]2C[C@@H](c3cc4ccccc4o3)N3CCC[C@@]123 | 0.316 µM (active)
CCN(CC)S(=O)(=O)c1cc(NC(=O)C2CCN(c3ncnc4sc(C)c(C)c34)CC2)ccc1Cl | 3.55 µM (active)
O=C(N/N=C/c1c(O)n(Cc2ccccc2)c(=O)c2ccccc12)c1cccnc1 | 15.8 µM (active)
O=c1cc(N2CCN(c3cccc(Cl)c3)CC2)[nH]c(=O)n1C1CCCCC1 | 0.355 µM (active)
COc1cccc(CN(C)C(=O)c2ccc(OCC(=O)Nc3cccc(C(F)(F)F)c3)c(OC)c2)c1 | 15.8 µM (active)
Cc1cccc(/C=C/C(=O)c2ccc([N+](=O)[O-])o2)c1 | 3.16 µM (active)
CCCCOc1ccc(C(=O)NNC(=S)NC(=O)CC)cc1 | 2.82 µM (active)
O=[N+]([O-])c1ccc(/C=N/N=C/c2ccc([N+](=O)[O-])o2)o1 | 6.31 µM (active)
COc1ccc(/C(C)=N/NC(=O)c2cccc(S(=O)(=O)N3CCCC3)c2)c(O)c1 | 3.55 µM (active)
COc1ccc(Nc2nc(N3CCCC3)c3ccccc3n2)cc1 | 15.8 µM (active)
CCOC(=O)c1c(C)oc2c(F)c(F)c(F)c(F)c2c1=O | 3.98 µM (active)
CCc1nc2ccc(C(=O)Nc3cc(-c4ccccc4)ccc3OC)cn2c1N(CC)CC(=O)N(C)C | 28.2 µM (active)
COc1ccccc1/C=C\C(=O)NCC(=O)N/N=C/c1cccc(OC)c1O | 12.6 µM (active)
O=C(Nc1nc(-c2ccccn2)cs1)c1ccco1 | 4.47 µM (active)
CC[n+]1c(C=C2C=C(C)OC(C)=C2)sc2ccccc21 | 6.31 µM (active)
O=C(NN=C(c1ccccc1)c1ccccn1)c1ccccc1 | 2.24 µM (active)
COc1cc(-c2cnc3c(NC=O)cc(-c4cccc(C(F)(F)F)c4)cn23)cc(OC)c1OC | 12.6 µM (active)
Cn1c(/C=C/c2ccc(Cl)cc2)c([N+](=O)[O-])c(=O)n(C)c1=O | 22.4 µM (active)
CC(=O)NC(c1ccco1)c1ccc2cccnc2c1O (configuration not stated) | 1.41 µM (active)
CCOCCn1ccc2c(OCC(=O)Nc3ccc(OC)c(OC)c3)cccc2c1=O | inactive
Cc1noc2ncnc(N3CCN(c4cccc(Cl)c4)CC3)c12 | 11.2 µM (active)
